# The panel holds about 83,000 compounds, 20% with a hit somewhere; the sample as a whole holds those more often.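 Treatment: one concentration, 48 hours, 96-well format. Scoring: percent growth, with anything below 10 considered active.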 Calls of active or inactive are those of the source.
# Test system: NCI-H23 lung
# Assay: NCI-60 one-dose screen, 48 h (100 = growth as untreated, 0 = no growth, -100 = all killed)
# Conditions: 10 µM unless noted
row,SMILES,growth
1,COc1ccc(/C=C(\C#N)n2nnc3cc(Cl)ccc32)cc1,8.62% (active)
2,COc1ccc(C(=O)/C=C/c2c(C(F)(F)F)nc3ccccn23)cc1OC,0.445% (active)
3,CCN(C)S(=O)(=O)Nc1cccc(Nc2ncnc3cc(NC(=O)CCl)ccc23)c1Cl,-27.1% (active)
4,Cc1c2cnccc2c(C)c2c1c1cc(C#N)ccc1n2C,-37.4% (active)
5,CN(C)CC(C)(C)C(=O)/C=C/c1ccccc1,-28.8% [25 µM] (active)
6,O=CN1N=C(c2cccc(Nc3ccnc4cc(Cl)ccc34)c2)CC1c1ccccc1 (stereo unspecified),4.34% (active)
7,O=C(Nc1ccc(Oc2cccc(Cl)c2)c(Cl)c1)c1cnccn1,46.1% (inactive)
8,O=c1[nH]c(Cc2nc3ccccc3s2)nc2cc(Br)ccc12,86.1% (inactive)
9,C#CCNC(=O)[C@H](CC)[C@H]1CC[C@H](C)[C@H]([C@@H](C)[C@H](O)[C@H](C)C(=O)[C@H](CC)C2O[C@]3(C=CC(=O)[C@]4(CC[C@@](C)([C@H]5CC[C@](O)(CC)[C@H](C)O5)O4)O3)[C@H](C)C[C@@H]2C)O1 (stereo partly specified),42.4% (inactive)
10,O=C(Nc1ccc(Oc2cccc(F)c2)c(Cl)c1)c1cccnc1,44.9% (inactive)
11,CS(=O)(=O)Nc1cc(-c2ccc3ncnc(Nc4ccc5c(cnn5Cc5ccc(F)cc5)c4)c3c2)cnc1Cl,43.8% (inactive)
12,COC1=CC(c2ccc[nH]2)=N/C1=C\c1[nH]c(C)c(C)c1CCC(=O)OCc1ccccc1,-9.49% (active)
13,CC(C)(C)CC(C)(C)NC(=O)Nc1ncccc1OCc1ccccc1,86.4% (inactive)
14,Nc1nc2ccccc2c2c1S(=O)(=O)c1ccc(Cl)cc1C2=O,37.9% (inactive)
15,CCOC(=O)C/C(=N\Nc1cc(=O)[nH]c2ccc(Br)cc12)C(=O)OCC,91.2% (inactive)
16,COc1cc(-c2csc(NC(=O)c3ccc(N4CCOCC4)c(C(F)(F)F)c3)n2)cc(OC)c1OC,15.7% (inactive)
17,Oc1c(Br)cc(Br)c2ccc(Cn3cc(-c4ccc(C(F)(F)F)cc4)nn3)nc12,84.7% (inactive)
18,C#CCOc1ccc2ncnc(Nc3ccc(NC(=O)C=C)cc3)c2c1,2.09% (active)
19,CCn1cc(C(=O)O)c(=O)c2cc(F)c(N3CCN(CC(=O)Nc4ccc(S(=O)(=O)Nc5nccc(C)n5)cc4)C(C)C3)c(F)c21 (stereo unspecified),103% (inactive)
20,O=C(Nc1cccc(-c2ccc(N3CCOCC3)nn2)c1)Nc1cccc(C(F)(F)F)c1,70.4% (inactive)
21,CSc1nc2ncc([N+](=O)[O-])c(=O)n2[nH]1,104% (inactive)
22,COc1cc2ncnc(Nc3ccc(S(=O)(=O)Nc4cc(C)on4)cc3)c2cc1OCCCN1CCN(c2ccc(F)cc2)CC1,105% (inactive)
23,O=S(=O)(NCCNc1nccc(-c2c(-c3ccc(F)c(O)c3)nc3occn23)n1)c1ccc(Cl)cc1,80.3% (inactive)
24,Nc1ncnc2c1N=C(c1ccc(Br)cc1)CC(c1cccc(Nc3ccnc4cc(C(F)(F)F)ccc34)c1)N2 (stereo unspecified),62.7% (inactive)
25,Nc1ncc(-c2ccc3ncnc(Nc4cccc(Cl)c4)c3c2)cn1,58.9% (inactive)
26,O=C(Nc1ccccc1)Nc1ncnc2c1ncn2-c1ccc(Cl)cc1,88.5% (inactive)
